Drawing on PubChem BioAssay AID2501 (Southern Research Specialized Biocontainment Screening …, 2010), this text covers IC50 for 95 compounds.

Out of some 2,200 compounds screened, about 1,200 (55%) were called active. The limit is not given here; nearly all actives have IC50 up to about 92 µM. So high a share suggests a set chosen from earlier hits. The list shows a part of the results.

A short description of this assay: counter assay for TAg ATPase ADP read-out – biochemical, ADP-Hunter, fluorescence, counter-screen (AID 2501).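 Also: purified T antigen ATPase.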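 As to inhibition: higher means more inhibition.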 Particulars: series mostly up to 100 µM. On the technique in general: Counterscreens check selectivity or assay interference.
As a reminder, the IC50 is the midpoint of a concentration-inhibition curve. With `C/C(=N/NC(=O)CSc1nc2ccccc2n1C)c1ccc(O)cc1`, the IC50 was 6.92 µM (active). Next, `O=C(Nc1ccc(S(=O)(=O)N2CCCC2)cc1)N1c2ccccc2Sc2ccccc21`: “inactive”; `Oc1cc(O)c2c(c1)O[C@H](c1ccc(O)c(O)c1)[C@@H](O)C2`: 11.9 µM (active). Next, `COc1cc(/C=C2\C(C)=C(C#N)c3nc(N)c(C#N)c(C)c32)ccc1OCC(=O)O`: “inactive”; `COc1cc(NC(=O)COc2ccccc2C)ccc1NC(=O)c1ccco1`: “inactive”; `Cc1ccc2nc(-c3ccccn3)c(NC3CCCC3)n2c1`: 10.1 µM (active). Next, `Cc1ccc(NC(=O)CN2C(=O)N/C(=C/c3cccn3-c3ccc(C(=O)O)cc3)C2=O)cc1`: “inactive”; `COc1cc(-c2nc(=S)[nH][nH]2)cc(OC)c1OC`: 10.7 µM (active); `CCOC(=O)N1CCC(NC(=O)c2cnn3c2NC(c2ccco2)CC3C(F)(F)F)CC1` (stereo not given): “inactive”.

For the compound `CCSc1nc2ccccc2n1CC(=O)OC`, the IC50 entry is “inactive”.

Turning to `C/C(CC(=O)Nc1ccc(N(C)C)cc1)=N\NC(=O)c1ccc([N+](=O)[O-])cc1Cl`, the IC50 was 6.47 µM (active).

Turning to `CCN(CC)S(=O)(=O)c1ccc(N/N=C/c2ccc(O)cc2)nc1`, the 50% inhibitory concentration (IC50) was 4.57 µM (active). Then `Oc1ccc(O)cc1`, with 7.46 µM (active); and `Cc1cccc(N=C2NC(=O)/C(=C/C=C/c3ccco3)S2)c1`, with “inactive”; and `CC(C)CN(C)C(=O)CCc1nnc(Cc2cccc(C(F)(F)F)c2)o1`, with “inactive”.

As to `O=[N+]([O-])c1cc([N+](=O)[O-])c2cccnc2c1Oc1ccccc1O`, the half-maximal inhibitory concentration (IC50) was 21.8 µM (active). Then `CCCSc1nc(O)c(C(c2ccc(OC)c(O)c2)c2c(O)nc(SCCC)n(C)c2=O)c(=O)n1C`, with “inactive”; and `O=C(Nc1cccc(N2C(=O)C=CC2=O)c1)c1cccs1`, with “inactive”. Then `CCOc1cc(C(c2c(C)[nH][nH]c2=O)c2c(C)[nH][nH]c2=O)ccc1O`, with 4.65 µM (active). Then `COc1ccccc1Nc1nc(C)cs1`, with “inactive”.

As to `O=[N+]([O-])c1cccc(S(=O)(=O)N/N=C/c2ccc(O)cc2)c1`, the half-maximal inhibitory concentration (IC50) is 5.86 µM (active). On to `COc1ccc(S(=O)(=O)N2CCN(CC(=O)Nc3cccc(OC)c3)CC2)cc1`, for which the IC50 entry was “inactive”.

`COc1ccc2[nH]c(=O)c(CNc3ccccc3OC)cc2c1`: the IC50 entry was “inactive”. Next, `COCCNC(=O)C(=O)Nc1ccc(Cl)cc1C`: “inactive”. Next, `COC(=O)Nc1ccc(S(=O)(=O)N2CCCC(C(=O)N3CCOCC3)C2)cc1` (stereo not given): “inactive”. Then `O=C1CCC(CCC(=O)N2CCCC(C(=O)c3cccc(C(F)(F)F)c3)C2)=NN1` (stereo not given), with “inactive”; and `CN(C)c1ccc(NC(=O)CC2NCCNC2=O)cc1` (stereo not given), with 4.71 µM (active); and `COc1ccc(C2C3=C(N=C4SCC(=O)N42)c2ccccc2CC3)cc1` (stereo not given), with “inactive”. For `COc1ccc(CNS(=O)(=O)c2ccc3c(c2)N(C)CCO3)cc1`, the IC50 result is “inactive”. Take `CC1=NN(c2nc(-c3ccc(C#N)cc3)cs2)C(=O)C1`: the IC50 result was “inactive”.

For `COC(=O)c1ccc(-c2ccc(/C=N/N3C(=O)C4C5C=CC(C6CC56)C4C3=O)o2)cc1` (stereo not given), the IC50 entry is “inactive”. Then `COc1cc(/C=C2/C(=O)NN(c3ccc(Cl)cc3)C2=O)ccc1OC(=O)c1ccco1`, with 80 µM (active); and `CN(C)Cc1cc(O)c(CN(C)C)cc1O`, with “inactive”.

Take `COCC(C)NC(=O)c1cccc([N+](=O)[O-])c1` (stereo not given): the IC50 entry is “inactive”. Then `COc1ccc(CNc2ccc(N3CCOCC3)cc2)cc1`, with 10.5 µM (active). Take `COc1cc(C(=O)Nc2ccc(N(C)C)cc2)cc(OC)c1OC`: the IC50 is 5.06 µM (active). Consider `CCN(CC)c1ccc(NC(=O)COC(=O)c2ccc3ccccc3n2)cc1`, for which the 50% inhibitory concentration (IC50) was 2.2 µM (active). Next, `O=C(CN1C(=O)S/C(=C\C=C\c2ccccc2)C1=O)Nc1ccc(C(=O)O)cc1`: “inactive”. Consider `Cc1ccc(-c2ccc(/C=C3\C(=O)ON=C3c3ccccc3)o2)c([N+](=O)[O-])c1`, for which the IC50 result was “inactive”.

Turning to `COc1ccc(C2CC(=O)N3CN(c4ccc(C)c(Cl)c4)CSC3=C2C#N)cc1` (stereo not given), the IC50 entry is “inactive”. Then `COc1cc(OC)c(-c2c3cc(O)c(=O)cc-3oc3cc(O)c(O)cc23)cc1OC`, with 7.14 µM (active); and `CC(=O)c1cccc(NC(=O)N2CCCC2C(=O)NCc2ccccc2)c1` (stereo not given), with “inactive”. Next, `Cc1coc2c(O)cc3c(c12)OC1(N2CCCCC2)C(=O)NCCCC31` (stereo not given): “inactive”. Next, `COc1ccc(NC(=O)CSc2nc(NS(=O)(=O)c3ccc(C)cc3)cc(=O)[nH]2)cc1`: “inactive”; `O=C(Nc1ccc(O)cc1)/C(=C/c1ccco1)NC(=O)c1ccccc1`: 3.43 µM (active); `COc1cccc(C(c2nnnn2Cc2ccco2)N2CCN(Cc3ccccc3)CC2)c1OC` (stereo not given): “inactive”. In the case of `CC[C@H](C)/C=C/C1=CC2=C(Cl)C(=O)[C@@]3(C)OC(=O)C(C(=O)[C@H](C)[C@@H](C)O)=C3C2=CO1`, the IC50 entry was “inactive”. Next, `COC(=O)CN1C(=O)[C@@H]2[C@H](C1=O)[C@@H]1CC(C(=O)OC)=C[C@@H](C(=O)OC)[C@@H]3C1=C(C(=O)[C@]3(C)NC(=O)c1ccccc1)[C@@H]2C`: “inactive”; `COc1ccccc1N1CCN(/N=C/c2ccc(O)c(O)c2)CC1`: 5.45 µM (active); `Oc1ccc(-c2nc(-c3ccc(F)cc3)c(-c3ccncc3)[nH]2)cc1`: 8.21 µM (active). Next, `COc1ccc(N(CC(=O)NCCc2cccc(C)c2)S(=O)(=O)c2c(C)noc2C)cc1`: “inactive”; `O=C1c2ccccc2C(Nc2ccccc2F)N1c1cccnc1` (stereo not given): “inactive”; `O=C([C@H](Cc1ccccc1)NS(=O)(=O)c1ccc(Cl)cc1)N1CC[C@@]2(O)CCCC[C@H]2C1`: 18.9 µM (active). In the case of `COc1cc(/C=C2\SC(=S)N(NS(=O)(=O)c3ccc(C)cc3)C2=O)ccc1O`, the concentration for half-maximal inhibition (IC50) was 8.48 µM (active).

With `NN/C(=C\[N+](=O)[O-])Nc1ccc(Cl)cc1`, the IC50 result was “inactive”. Then `Fc1ccccc1CSc1nnnn1-c1ccc2c(c1)OCO2`, with “inactive”; and `COC(=O)CC1SC(=O)NC1=Nc1ccc(O)cc1` (stereo not given), with 4.34 µM (active); and `NC1=NC(=O)/C(=C\c2ccco2)S1`, with “inactive”. Consider `Cc1occc1-c1nnc(SCC(=O)c2ccccc2)n1CC1CCCO1` (stereo not given), for which the IC50 entry was “inactive”. Next, `CC(=O)Oc1cc2cccc(OC(C)=O)c(=O)c2c(OC(C)=O)c1OC(C)=O`: 91.6 µM (active); `CO[C@@H]1O[C@@H]2COC(c3ccccc3)O[C@@H]2[C@@H](OC)[C@@H]1O` (stereo not given in full): “inactive”; `CC(=O)Nc1cccc(C(=O)OCC(=O)Nc2nnc(-c3ccccc3)o2)c1`: “inactive”. Next, `CCOc1cc(/C=C/c2cc(C(F)(F)F)[nH]c(=O)n2)ccc1O`: 6.98 µM (active). Then `COc1cccc(-n2c(=O)c3ccccc3n3c(=S)[nH]nc23)c1`, with 16.1 µM (active); and `Oc1ccc(O)c(-c2cnns2)c1`, with 28.1 µM (active); and `Cc1cc(=O)oc2c(N)c(O)ccc12`, with 2.9 µM (active). Consider `CCN(CC)c1ccc(NC(=O)c2cccc(F)c2)c(C)c1`, for which the half-maximal inhibitory concentration (IC50) is 9.01 µM (active). Next, `CCN(C(=O)CN1CCN(c2ccc(O)cc2)CC1)c1c(N)n(Cc2ccccc2)c(=O)[nH]c1=O`: 4.79 µM (active); `COc1cc(CNc2ccc3c(c2)OCCO3)ccc1OCC(N)=O`: 3.27 µM (active); `CCC(C)(C)n1nnnc1C(c1ccc2ncccc2c1)N1CCN(c2ccc(O)cc2)CC1` (stereo not given): 5.17 µM (active). Next, `C=CCc1cccc2cc(C(=O)Nc3ccc(S(=O)(=O)Nc4nnc(CC)s4)cc3)c(=O)oc12`: “inactive”.

As to `Cc1ccccc1C(=O)Nc1nnc(CC(=O)N/N=C/c2cn(Cc3ccccc3)c3ccccc23)s1`, the IC50 entry is “inactive”.

With `COC(=O)/C=C/c1ccc(OC(=O)OC)c(OC(=O)OC)c1`, the IC50 is 8.79 µM (active). In the case of `C[C@@H]1NC(=O)[C@H](CCC(N)=O)NC(=O)c2cc([N+](=O)[O-])cc(I)c2NCC[C@@H](C(N)=O)NC1=O`, the IC50 entry was “inactive”.

Turning to `CCOC(=O)c1ccc(N/C=C/C(=O)C(C)(C)C)cc1`, the IC50 result was “inactive”. Next, `COc1cc(/C=N/NC(=O)C(=O)NCC2CCCO2)ccc1O` (stereo not given): 4.13 µM (active); `CC(=O)N(c1ccc2oc(=O)sc2c1)S(=O)(=O)c1ccccc1`: 62.1 µM (active). Then `O=c1c2c3c(sc2n2c(=S)[nH]nc2n1-c1ccccc1)CCC3`, with 18.4 µM (active); and `CCS(=O)(=O)c1ncc(Cl)c(C(=O)Nc2ccc(S(=O)(=O)N3CCC(C)CC3)cc2)n1`, with “inactive”; and `COc1cc(/C=c2\sc3n(c2=O)CCCN=3)ccc1O`, with 4.98 µM (active).

For `Cn1sc(=O)c2cc(S(=O)(=O)NC3CC3)ccc21`, the IC50 entry was “inactive”. Then `O=C1ON=C(c2ccccc2)/C1=C/c1ccccc1`, with “inactive”; and `N#CC1=C2SCN(Cc3ccccc3)CN2C(=O)CC1c1cccs1` (stereo not given), with “inactive”; and `O=C(CSc1nc2ccccc2o1)N/N=C/c1ccc(O)c(O)c1`, with 7.74 µM (active). As to `COc1cc(/C=C2\SC(c3ccc(C)cc3)=NC2=O)cc(OC)c1O`, the half-maximal inhibitory concentration (IC50) was 2.62 µM (active). Then `Cc1ccc(C2=NC(=O)/C(=C/c3cc(O)c(O)c(Br)c3)S2)cc1`, with 11 µM (active); and `COc1cc(/C=N/NC(=O)CCc2c(C)n[nH]c2C)ccc1O`, with 4.69 µM (active). Then `COC(=O)C1=C(O)/C(=C\c2ccc(O)c(OC)c2)N=C1C`, with 3.81 µM (active). Next, `O=C(CSc1nc2ccccc2c(=O)[nH]1)c1ccc(O)c(O)c1`: 9.7 µM (active). As for `CCOc1cc(/C=N/NC(=O)CCn2nnc3ccccc32)ccc1O`, the half-inhibitory concentration (IC50) is 3.32 µM (active). Take `CCOc1cc(/C=N/NC(=O)CCc2n[nH]c(=O)[nH]c2=O)ccc1O`: the IC50 was 9.46 µM (active). Consider `CN(C)c1ccc(NC(=O)CSc2nnc(-c3ccco3)c(-c3ccco3)n2)cc1`, for which the half-inhibitory concentration (IC50) is 6.24 µM (active). Then `CCOC(=O)c1[nH]c2ccccc2c1NC(=S)Nc1cccc(C)c1C`, with 29 µM (active).

As for `COCCNC(=O)Nc1ccc2nc(-c3ccco3)c(-c3ccco3)nc2c1`, the IC50 result is “inactive”.

For the compound `C/C(CC(=O)Nc1ccc(N(C)C)cc1)=N\NC(=O)c1ccncc1`, the IC50 is 7.2 µM (active).
